Assay outcomes (PubChem)
VACV mCherry inh: qHTS for Stage-Specific Inhibitors of Vaccinia Orthopoxvirus: mCherry Reporter Primary qHTS. Vaccinia virus mCherry reporter infection, fluorescence. Potency, µM (series often up to 36.5 µM), inactives show top-dose activity change, negative = inhibition, hits mostly inhibitors. 310,000 tested, 0.63% active; calls by dose curve; tested in A549 cells; note: nearly all actives have a fitted effect of over 35% in size
LASV entry inh: qHTS for Inhibitors of binding or entry into cells for Lassa Virus; Lassa virus pseudotype entry inhibition, cell reporter; Potency, µM (highest dose often 37.9 µM), for the others: at the top dose activity change, negative = inhibition, most hits filed as inhibitors; 300,000 tested, 1.2% active; AID 540256, 2011; calls by dose curve; tested in HEK293 cells; note: nearly all actives have a fitted effect of over 50% in size
FMDV antiviral: High Throughput Screening for Foot and Mouth Disease Virus Antivirals | FMDV antiviral cell-based qHTS | Potency, µM (doses to about 57.9 µM), for the others: at the top dose activity change, negative = inhibition, most hits filed as inhibitors | 410,000 tested, 1.2% active; calls by dose curve; tested in HEK293T cells; note: read-out not given here; nearly all actives have a fitted effect of over 45% in size
Sm TGR block: qHTS Assay for the Inhibitors of Schistosoma Mansoni Peroxiredoxins; AID 485364, 2010; 360,000 tested, 3% active; Potency, µM (doses to about 114 µM), for inactives: top-dose activity change, negative = inhibition, usual class: inhibitors; purified TGR, DTNB reduction, TNB absorbance 405 nm; active = well fitted inhibition curve with a large enough effect; inconclusive = small, poorly fitted or top-dose-only effect; inactive = no such curve, though single readings can be large or run the other way; note: nearly all actives have a fitted effect of over 60% in size
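TGR 20 nM + NADPH 100 uM (dispensed conc.), cpd preinc 15 min RT; start with NADPH (500 uM addition) then DTNB (15 mM addition). Kinetic TNB absorbance, 405 nm filter. Four-parameter Hill fit across titration.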
Marburg entry inh: qHTS for inhibitors of binding or entry into cells for Marburg Virus. Marburg virus pseudotyped entry inhibition, cell reporter. Potency, µM (top dose mostly 37.8 µM), inactives show top-dose activity change, negative = inhibition, usual class: inhibitors. 300,000 tested, 1.8% active; calls by dose curve; tested in HEK293 cells
VACV Venus inh: qHTS for Stage-Specific Inhibitors of Vaccinia Orthopoxvirus: Venus Reporter Primary qHTS | Vaccinia virus Venus reporter expression, fluorescence | 330,000 tested, 0.46% active | Potency, µM (doses to about 36.5 µM), inactives show at the top dose activity change, negative = inhibition, most hits filed as inhibitors; calls by dose curve; tested in A549 cells; note: nearly all actives have a fitted effect of over 30% in size
Starred values were filed as active, the others as inactive; [ ] = remark or other dose. This is a sample that favours compounds with a hit; in the whole collection about 5.4% have one here. % is set by controls: 0 for no effect and ±100 for the full control effect; potency is the fitted concentration of half-maximal effect.

Results for CCCNC(=O)OC[C@H]1O[C@H](CCO/N=C(\C)CCC(=O)OC[C@H]2O[C@H](C#Cc3ccccc3)C=C[C@@H]2Oc2ccc(C)cc2)C=C[C@@H]1Oc1ccc(OC)cc1 ?
Marburg entry inh: -29%[14.2 µM]

What do the screens show for `N=c1n(CCN2CCCCC2)c2ccccc2n1CC(O)c1cccc(Br)c1` (configuration not stated)?
VACV mCherry inh: inconclusive; LASV entry inh: inconclusive; FMDV antiviral: inconclusive; Sm TGR block: 5%; Marburg entry inh: 11µM*; VACV Venus inh: inconclusive

How did CC(C)(C)c1cc(-c2csc(Nc3ccccc3)[n+]2Cc2ccc(C(=O)O)cc2)cc(C(C)(C)C)c1O do in these assays?
VACV mCherry inh: inconclusive; LASV entry inh: -20%; FMDV antiviral: 32µM*; Sm TGR block: -25%; Marburg entry inh: 11µM*; VACV Venus inh: -14%

What do the screens show for `CN1CCN(c2nc(-c3cccnc3)nc3ccccc23)CC1`?
VACV mCherry inh: -11%; LASV entry inh: inconclusive; FMDV antiviral: 6%; Sm TGR block: 2%; Marburg entry inh: inconclusive; VACV Venus inh: -10%

Results for CN1CCc2cc(O)c(O)cc2[C@H](c2ccccc2)C1 ?
Marburg entry inh: -9%

What do the screens show for `COC(=O)c1cc(CNC(=O)c2ccncc2)cc(NC(=O)c2ccccc2Cl)c1`?
VACV mCherry inh: -6%; FMDV antiviral: -1%; VACV Venus inh: -9%

What do the screens show for `N#CC(C#N)=Cc1ccc(N2CCOCC2)cc1`?
VACV mCherry inh: -14%; FMDV antiviral: -12%; Sm TGR block: 3.2µM*; VACV Venus inh: 0%

Results for Oc1ccc(-c2c(C3=CCCCC3)sc3ccccc23)cc1 ?
VACV mCherry inh: -24%; FMDV antiviral: -16%; Sm TGR block: 79µM*; VACV Venus inh: -12%

How did COCCN1CCn2c(nc3cc([N+](=O)[O-])ccc32)C1 do in these assays?
VACV mCherry inh: -8%; FMDV antiviral: -5%; Sm TGR block: 40µM*; VACV Venus inh: -5%

Results for CCN(CC)c1ccc2c(cc1=O)[C@@H](NC)CCc1cc(OC)c(OC)c(OC)c1-2 ?
VACV mCherry inh: inconclusive; LASV entry inh: 1.1µM*; FMDV antiviral: -1%; Sm TGR block: -22%; Marburg entry inh: 4µM*; VACV Venus inh: -17%

How did Cc1ccc(S(=O)(=O)N2CCCc3cc(NS(=O)(=O)c4ccc(F)cc4)ccc32)cc1 do in these assays?
VACV mCherry inh: -11%; LASV entry inh: inconclusive; FMDV antiviral: -25%; Sm TGR block: 5%; VACV Venus inh: -9%

What do the screens show for `CCc1nnc(NC(=O)CCS(=O)(=O)c2ccccc2)s1`?
VACV mCherry inh: -15%; LASV entry inh: inconclusive; FMDV antiviral: -25%; Sm TGR block: 22µM*; Marburg entry inh: inconclusive; VACV Venus inh: 11%

What do the screens show for `CCc1ccccc1NC(=O)Nc1nnc(N(C)Cc2ccccc2)s1`?
VACV mCherry inh: -20%; LASV entry inh: 12%[46.1 µM]; FMDV antiviral: -11%; Sm TGR block: -11%; Marburg entry inh: 8%[46.1 µM]; VACV Venus inh: -28%

Results for COc1ccc(-c2csc(NC(C)c3nc4cc(Cl)c(N5CCCCC5)cc4n3CCOCCO)n2)cc1 (configuration not stated) ?
VACV mCherry inh: -15%; FMDV antiviral: -20%; VACV Venus inh: inconclusive

What do the screens show for `O=C(CSc1oc(-c2ccco2)nc1S(=O)(=O)c1ccc(Cl)cc1)NCC1CCCO1` (configuration not stated)?
VACV mCherry inh: -8%; LASV entry inh: 2%; Sm TGR block: 50µM*; Marburg entry inh: -3%; VACV Venus inh: -8%

Results for COc1cc(N)c(N)cc1OC ?
VACV mCherry inh: inactive; VACV Venus inh: -10%

How did Cc1ccc(S(=O)(=O)N2CCC(=O)N(C(COCc3cccc(C)c3)Cc3ccccc3)CC2)cc1 (configuration not stated) do in these assays?
VACV mCherry inh: -22%; LASV entry inh: 15µM*; FMDV antiviral: -22%; Sm TGR block: -12%; Marburg entry inh: inconclusive; VACV Venus inh: inconclusive

What do the screens show for `COc1ccc(C)cc1-n1c(=O)c2ccccc2c2ccccc2c1=O`?
VACV mCherry inh: -7%; LASV entry inh: -26%; FMDV antiviral: 25µM*; Sm TGR block: -1%; Marburg entry inh: -1%[46.1 µM]; VACV Venus inh: -15%

What do the screens show for `CCOc1ccc(C(C)=O)cc1N1C(=O)C2C3C=CC(O3)C2C1=O` (configuration not stated)?
LASV entry inh: 0%; FMDV antiviral: -25%; Sm TGR block: 0.71µM*; Marburg entry inh: -25%

What do the screens show for `Cc1nnc(C)n1/N=C/c1c(O)ccc2ccccc12`?
FMDV antiviral: -6%; Sm TGR block: 28µM*

Results for CP(=O)(Nc1ccc(Cl)cc1)c1nc2c(s1)CCCC2 (configuration not stated) ?
VACV mCherry inh: 0%[7.34 µM]; FMDV antiviral: -21%; Sm TGR block: 22µM*; VACV Venus inh: 0%[7.34 µM]

Results for C[C@@]12CC[C@H]3[C@@H](CCC4=C(O)C(=O)CC[C@]43C)[C@H]1CCC2=O ?
Marburg entry inh: -5%

What do the screens show for `CCOC(=O)c1ccc(NC(=O)Cn2nc(C)c3nn(-c4ccc(Cl)cc4)c(C)c3c2=O)cc1`?
VACV mCherry inh: -9%; LASV entry inh: -24%[46.1 µM]; FMDV antiviral: -15%; Sm TGR block: 5%; VACV Venus inh: -8%

How did O=C(NC1CC1)C1CC(=O)N(c2cccc(Cl)c2)C1 (configuration not stated) do in these assays?
FMDV antiviral: -6%; Sm TGR block: 7.1µM*

Results for CCC(Cn1nnc2ccccc2c1=O)NC(=O)Nc1ccc(C)c(C)c1 (configuration not stated) ?
VACV mCherry inh: -8%; LASV entry inh: 7%[46.1 µM]; FMDV antiviral: 5%; Sm TGR block: 0%; Marburg entry inh: 2%[46.1 µM]; VACV Venus inh: -5%

What do the screens show for `CCc1nc(N2CCN(C(=O)c3ccccc3)CC2)c2c3c(sc2n1)CCCC3`?
VACV mCherry inh: -21%; LASV entry inh: inconclusive; FMDV antiviral: inconclusive; Sm TGR block: 0%; Marburg entry inh: inconclusive; VACV Venus inh: -12%

Results for Cc1c(Cl)cccc1NC(=O)CSc1nc(=O)n(Cc2ccco2)c2c1CCC2 ?
VACV mCherry inh: inconclusive; LASV entry inh: -17%[46.1 µM]; FMDV antiviral: 0%; Sm TGR block: 40µM*; VACV Venus inh: inconclusive
